Results: PubChem BioAssay
Potency and affinity values are given separately. Active and inactive are the calls of the source.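 The calls were made as follows, unless noted: active = fitted dose curve reaches 40% lysis signal rise at or below the highest valid concentration tested for that sample; inconclusive = flat fit between 30% and 70%, or poor curve fit; inactive = signal falls, stays flat within 30%, or no crossing.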

Assays:
[1] = C. neoformans lysis by adenylate kinase leakage – AK release luminescence, cherry-picks, dose response (AID 687000);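 also: luminescent detection of adenylate kinase leaking from lysed yeast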
[2] = viability loss in HepG2 hepatoma cells – cell-based, cherry-picks, set 2, cytotoxicity control, dose response (AID 687002;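 active = a dose-response fit showing signal loss, with half-maximal concentration no higher than twice the top tested dose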)
[3] = viability loss in HeLa cells – cell-based, ATP luminescence, cherry-pick samples, cytotoxicity control, dose response (AID 687004;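 active = a fitted half-maximal concentration no higher than twice the top valid tested dose, with signal falling as cells die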)

Measured: outcome

Cc1ccc(C2CC(c3cccs3)=NN2C(=O)c2ccc(Br)o2)cc1 (stereo not given)
inactive: all assays above

O=C(NC[C@H]1[C@H](c2ccccc2)[C@H](CO)N1C(=O)Cc1cccnc1)C1CCC1
inactive: all assays above

Cc1ccc(C)c(NC(=O)C2(C)CCN2C(=O)C(C)C)c1 (stereo not given)
inactive: all assays above

O=C(CSc1ncnc2c1cnn2-c1ccc(F)cc1)NCC1CCCO1 (stereo not given)
inactive: all assays above

CN1c2ccc(-c3ccc(F)cc3)cc2[C@@H]2[C@@H](CCN2C(=O)C2CCOCC2)[C@@H]1CO
inactive: all assays above

Cc1ccccc1N(CC(=O)NCCSC1CCCCC1)S(=O)(=O)c1ccccc1
inactive: all assays above

CNC[C@@H]1Oc2ccc(NS(=O)(=O)c3ccc(Cl)cc3)cc2C(=O)N([C@H](C)CO)C[C@H]1C
inactive: all assays above

Fc1ccc(CNC(=S)NCc2cccc(Cl)c2)cc1
inactive: all assays above

CCc1ccc(NC(=O)[C@H](C)NC(=O)C2CCN(C(=O)[C@@H](N)C(C)C)CC2)cc1
inactive: all assays above

O=C(NC(=S)Nc1ccc(N2CCOCC2)cc1)c1cccc([N+](=O)[O-])c1
inactive: all assays above

CCOC(=O)CNC(=O)CSc1ncnc2c1cnn2-c1ccc(C)cc1
inactive: all assays above

COc1cc(C(=O)NC(=S)Nc2ccccc2N2CCOCC2)cc(OC)c1OC
inactive: all assays above

O=C(NC(=S)NCC1COc2ccccc2O1)c1ccccc1 (stereo not given)
inactive: all assays above

O=C(CSc1ncnc2c1cnn2-c1ccc(F)cc1)NCc1ccc2c(c1)OCO2
inactive: all assays above

C[C@H](CO)N1C[C@H](C)[C@@H](CN(C)C(=O)Nc2ccc3c(c2)OCO3)Oc2ccc(NS(=O)(=O)c3cccs3)cc2C1=O
inactive: all assays above

CCc1ccccc1NC(=O)C1NC(=O)CC1c1ccccc1 (stereo not given)
inactive: all assays above

COc1ccc(CN(C)C[C@H]2Oc3ccc(NS(C)(=O)=O)cc3CC(=O)N([C@@H](C)CO)C[C@H]2C)cc1
inactive: all assays above

Cc1cc(C)c(NC(=O)CN2CCCCCC2)c(C)c1
inactive: all assays above

CO[C@@H]1CN(C)C(=O)c2cc(NC(=O)C3CCOCC3)ccc2OC[C@H](C)NC[C@@H]1C
inactive: all assays above

CN1c2ccc(Br)cc2[C@@H]2[C@@H](CCN2C(=O)Cc2cccnc2)[C@@H]1CO
inactive: all assays above

CCN1C(=S)N[C@@H](c2cccc(F)c2)C(C(=O)OC)=C1C
inactive: all assays above

Cc1ccc2c(C)c(C(=O)N3CCN(Cc4ccccn4)CC3)oc2c1C
inactive: all assays above

O=C(C[C@H]1CC[C@@H]2[C@H](COC[C@H](O)CN2CC2CCOCC2)O1)NCc1ccc(Cl)cc1
inactive: all assays above

CCC(C)c1ccc(NC(=S)N2CCN(c3ccccn3)CC2)cc1 (stereo not given)
inactive: all assays above

Cc1ccc(C(=O)n2nnc3ccccc32)cc1[N+](=O)[O-]
inactive: all assays above

CCOC(=O)CNC(=O)CSc1ncnc2c1cnn2-c1ccccc1
inactive: all assays above

C[C@@H]1CN([C@H](C)CO)C(=O)c2cc(NS(=O)(=O)c3cn(C)cn3)ccc2O[C@@H](C)CCCCO[C@H]1CN(C)C
inactive: all assays above

Cc1cc(C)cc(OCC(=O)NC(C)c2ccccc2)c1 (stereo not given)
inactive: all assays above

CCC(=O)Nc1ccc2c(c1)C(=O)N(C)C[C@H](OC)[C@@H](C)CN[C@H](C)CO2
inactive: all assays above

Cc1noc(C)c1NC(=O)N(C)C[C@@H]1Oc2ccc(NC(=O)NC(C)C)cc2CC(=O)N([C@@H](C)CO)C[C@@H]1C
inactive: all assays above

COc1ccc(NC(=O)N(C)C[C@H]2OCCCC[C@@H](C)Oc3ccc(NC(=O)c4ccccc4)cc3C(=O)N([C@H](C)CO)C[C@H]2C)cc1
inactive: all assays above

CCC(=O)N1CCC1(C)C(=O)Nc1ccc(C)c(C)c1 (stereo not given)
inactive: all assays above

Cc1ccc(CSc2ncnc3c2cnn3-c2ccccc2)cc1
inactive: all assays above

O=C(C[C@H]1CC[C@H]2[C@@H](COC[C@H](O)CN2C(=O)Nc2ccc3c(c2)OCO3)O1)N1CCN(c2ccccc2)CC1
inactive: all assays above

O=C(c1c(Cl)cccc1Cl)N1CCN(c2ccccn2)CC1
inactive: all assays above

CCNC(=O)CN(c1ccc(Cl)cc1)S(=O)(=O)c1ccccc1
inactive: all assays above

CCC(=O)N1CCCC1(C)C(=O)Nc1ccc(C)c(C)c1 (stereo not given)
inactive: all assays above

Cc1cccc(C)c1NC(=O)C1CCCCN1C (stereo not given)
inactive: all assays above

O=C(C[C@@H]1CC[C@@H](NC(=O)c2cccnc2)[C@@H](CO)O1)NCCN1CCCCC1
inactive: all assays above

CC(=O)c1cccc(NC(=S)NC2CCCCCCC2)c1
inactive: all assays above

CCOC(=O)CNC(=O)CSc1ncnc2c1cnn2-c1ccc(Cl)cc1
inactive: all assays above

CC(=O)c1ccc(OCC(=O)NCc2ccc(F)cc2)cc1
inactive: all assays above

Cc1ccccc1S(=O)(=O)N[C@@H]1CC[C@H](CCNS(=O)(=O)c2cccc(F)c2)O[C@H]1CO
inactive: all assays above

Cc1ccc(C2CCN(C(=S)NC3CCCCC3)C2)cc1 (stereo not given)
inactive: all assays above

Cc1ccc(NC(=O)C2(N3CCC3=O)CCCCC2)cc1
inactive: all assays above

Cc1ccc(S(=O)(=O)N(C)C[C@H]2Oc3c(cccc3N(C)C)C(=O)N([C@@H](C)CO)C[C@H]2C)cc1
inactive: all assays above

CNC[C@@H]1Oc2c(NS(=O)(=O)c3ccc(Cl)cc3)cccc2C(=O)N([C@H](C)CO)C[C@H]1C
inactive: all assays above

Cc1ccc(N(CC(=O)NCCSCc2ccco2)S(=O)(=O)c2ccc(F)cc2)cc1
inactive: all assays above

Cc1cc(OCC(=O)N(C)Cc2ccccc2)cc(C)c1Cl
inactive: all assays above

c1ccc(-n2ncc3c(NCc4ccc5c(c4)OCO5)ncnc32)cc1
inactive: all assays above

O=C(c1ccco1)N1N=C(c2cccs2)CC1c1cc([N+](=O)[O-])ccc1O (stereo not given)
inactive: all assays above

CCC(C)(C(=O)Nc1ccccc1C)N(C(=O)CNC(C)=O)c1ccccc1C (stereo not given)
inactive: all assays above

CC(C)CC#Cc1cnc2c(c1)C(=O)N([C@@H](C)CO)C[C@H](C)[C@H](CN(C)C(=O)c1ccc3c(c1)OCO3)O2
inactive: all assays above

CC=Cc1ccc2n(c1=O)C[C@@H]1[C@@H](CO)[C@H](C(=O)NCc3ccc4c(c3)OCO4)[C@H]2N1C(=O)C1CC1 (mixture of isomers)
inactive: all assays above

Cc1ccc(S(=O)(=O)N2CC[C@@H]3[C@H]2c2cc(-c4ccccc4F)ccc2N[C@@H]3CO)cc1
inactive: all assays above

CO[C@H]1CN(C)C(=O)c2ccc(NC(=O)NC(C)C)cc2OC[C@@H](C)NC[C@H]1C
inactive: all assays above

Cc1cccc(C)c1NC(=O)C1CCCN1C(=O)OC(C)(C)C (stereo not given)
inactive: all assays above

CCC(=O)N1[C@H](CO)[C@@H](c2ccc(-c3cccnc3)cc2)[C@@H]1CN(C)C(C)=O
inactive: all assays above

Cc1ccc(N2C(=O)CC(N3CCN(c4ccc(F)cc4)CC3)C2=O)c(C)c1 (stereo not given)
inactive: all assays above

CCCC(=O)Nc1ccc2c(c1)OC[C@@H](C)N(Cc1ccccn1)C[C@@H](C)[C@H](OC)CN(C)C2=O
inactive: all assays above
